Assay outcomes deposited in PubChem by National Center for Advancing Translational Sciences (NCATS).
Most compounds without a hit are left out; they make up all but 15% or so of the library.
RORg inh: blocks mouse ROR gamma transcriptional activity; Potency, µM (doses to about 53.6 µM), for inactives: at the highest dose activity change, negative = inhibition, actives largely listed as inhibitors; P51450; Drosophila S2 Gal4-RORgamma UAS-luciferase reporter, 20 h; 310,000 tested, 5.4% active; AID 2551; also: nearly all actives have a fitted effect of over 60% in size
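Drosophila S2 cells stably expressing Gal4-DBD/mouse RORγ fusion under metallothionein promoter plus UAS-luciferase; compound 1 h, then 700 uM CuSO4 induction for 20 h at ambient temperature; inhibition read as reduced luminescence.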
DT40 TDP1 CPT: DT40-hTDP1 cell growth loss with CPT; chicken DT40 Tdp1-/-;hTDP1 cells + 20 nM CPT, ATP luminescence, 48 h; Potency, µM (series often up to 46.2 µM), inactives show top-dose activity change, negative = growth inhibition, actives largely listed as inhibitors; 420,000 tested, 12% active; also: nearly all actives have a fitted effect of over 55% in size
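Chicken DT40 Tdp1-/- cells stably complemented with human TDP1 were seeded at 400 cells/well in medium containing 20 nM camptothecin, exposed to pin-transferred compounds, and grown at 37 °C for at least 48 hr. Viability was read as ATP luminescence.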
ELG1 repair inh: inhibitors of ELG1-dependent DNA repair in HEK293T cells | Potency, µM (doses to about 46.1 µM), without a hit: top-dose activity change, negative = inhibition, actives largely listed as inhibitors | 330,000 tested, 2.3% active | HEK293T ELG1-luciferase reporter, luminescence, 16 h; DNA damage induced by 5-fluorouridine; also: nearly all actives have a fitted effect of over 55% in size
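In this reporter screen, reduction of luminescence relative to DMSO vehicle indicated activity. Compounds and 5-fluorouridine were added together to 2,000 cells per well, incubated for 16 hr at 37 °C, then developed with ONE-Glo.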
Gal4-VP16 FLuc: Gal4-VP16 reporter inhibition counter-screen. Potency, µM (doses to about 53.6 µM), for inactives: at the highest dose activity, negative = inhibition, hits mostly inhibitors. Drosophila S2 Gal4-VP16 UAS-luciferase, luminescence, 20 h. 310,000 tested, 3.5% active;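 also: Gal4-VP16 expression switched on by copper sulfate through the metallothionein promoter; nearly all actives have a fitted effect of over 50% in size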
DT40 TDP1 no CPT: qHTS for Inhibitors of human tyrosyl-DNA phosphodiesterase 1 (TDP1): qHTS in cells in absence of CPT | DT40 Tdp1-/- hTDP1 cells, no CPT, ATP luminescence, 48 h | Potency, µM (series often up to 46.2 µM), without a hit: top-dose activity change, negative = growth inhibition, actives largely listed as inhibitors | 420,000 tested, 15% active | AID 686978, 2013; also: nearly all actives have a fitted effect of over 55% in size
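Camptothecin absent (DMSO only). Human TDP1-complemented DT40 knockout cells, 400 cells/well, 37 °C for minimum 48 hr; ATP measured via CellTiter-Glo, 30 min dark incubation, luminescence.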
ALOX12 inh: ALOX12 (human) lipoxygenase inhibition. 580,000 tested, 1.1% active. purified 12hLO, xylenol orange hydroperoxide absorbance. AID 1671190. Potency, µM (highest dose often 108 µM), for the others: at the top dose activity change, negative = inhibition, actives largely listed as inhibitors
Target sequence (P18054 whole entry, looked up): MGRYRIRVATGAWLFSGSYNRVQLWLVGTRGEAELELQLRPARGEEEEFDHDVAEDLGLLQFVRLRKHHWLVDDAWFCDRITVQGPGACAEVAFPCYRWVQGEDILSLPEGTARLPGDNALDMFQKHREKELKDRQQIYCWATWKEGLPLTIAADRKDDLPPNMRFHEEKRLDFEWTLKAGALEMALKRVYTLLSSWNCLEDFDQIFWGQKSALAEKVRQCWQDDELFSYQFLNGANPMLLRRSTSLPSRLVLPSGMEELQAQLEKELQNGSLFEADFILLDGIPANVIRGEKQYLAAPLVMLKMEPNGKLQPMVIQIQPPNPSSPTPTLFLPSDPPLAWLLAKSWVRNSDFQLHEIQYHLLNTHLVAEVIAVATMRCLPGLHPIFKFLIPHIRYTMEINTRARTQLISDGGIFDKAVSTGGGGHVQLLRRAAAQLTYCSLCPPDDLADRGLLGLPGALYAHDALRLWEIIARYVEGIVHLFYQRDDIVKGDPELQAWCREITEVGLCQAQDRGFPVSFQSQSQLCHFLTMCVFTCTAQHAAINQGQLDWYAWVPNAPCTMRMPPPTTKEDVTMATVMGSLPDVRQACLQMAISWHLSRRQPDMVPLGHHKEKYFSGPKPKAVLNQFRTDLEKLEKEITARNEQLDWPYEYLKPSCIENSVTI
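Purified human 12hLO at 150 nM in 25 mM Hepes, 0.01% Triton X-100, pH 7.0, preincubated 15 min at room temperature with compound. Reaction started with 40 uM arachidonic acid, 30 min at room temperature. Hydroperoxide measured by Fe-xylenol orange, 573/405 nm absorbance ratio.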
The depositor's hits bear a star; ? = inconclusive; . = no result given; [ ] = remark or other dose. Calls follow the shape of the dose curve; as a rule, active = well fitted curve in the direction sought with a large enough effect; inconclusive = small, poorly fitted or top-dose-only effect, or another doubt; inactive = no such curve, though single readings can be large; an effect the other way counts as inactive or inconclusive. % is scaled to controls: 0 for no effect and ±100 for the full control effect; potency is read from the fitted curve at half-maximal effect.

SMILES	RORg inh	DT40 TDP1 CPT	ELG1 repair inh	Gal4-VP16 FLuc	DT40 TDP1 no CPT	ALOX12 inh
O=[N+]([O-])c1ccc2nc(NN=Cc3ccc(O)cc3)sc2c1	.	29µM*	.	.	?	-14%
CCc1c(C)nc2cc(-c3ccc(OC)cc3)[nH]n2c1=O	-25%	21µM*	?	18%	15µM*	-6%
CCN(CC(=O)Nc1ccc(NC(C)=O)cc1)C(=O)/C=C/c1cn(-c2ccccc2)nc1-c1cccs1	.	?	?	.	?	-17%
Cc1ccccc1NC(=S)N(Cc1ccccc1)Cc1cccs1	10µM*	-21%	-2%	-9%	2%	-15%
CCOC(=O)c1cc(S(=O)(=O)N2CCN(c3cccc(C)c3)C(C)C2)[nH]n1 (centres undefined)	.	16µM*	.	.	23µM*	0%
Cc1cccc(CN2CCCC3(CCN(c4cc(C)c5ccccc5n4)C3)C2=O)c1 (centres undefined)	.	.	.	.	.	63%
Cc1ccc(NC(=O)Cn2c(-c3ccc4c(c3)OCO4)cn(-c3ccccc3)c2=O)cc1C	.	-4%	.	.	-13%	-19%
COc1ccccc1N(CN1C(=O)c2ccccc2C1=O)C(=O)c1cccc(C)c1	-24%	21µM*	?	-2%	?	-20%
COc1ccc(/C=C2\SC(=O)N(CC(=O)Nc3ccc(F)cc3)C2=O)cc1O	-19%	?	?	?	15µM*	0%
CCOc1cc(OCC)c(/C=C2\NC(=O)NC2=O)cc1Br	.	.	.	.	.	-5%
Cc1ccc2[nH]cc(C(c3ccccc3)c3cccs3)c2c1 (centres undefined)	.	?	.	.	18µM*	-30%
CCN(CC)S(=O)(=O)c1cc(NC(=O)C(=O)c2c(-c3ccccc3)cc3ccccn23)ccc1C	-20%	21µM*	16µM*	-3%	23µM*	-10%
CCOC(=O)C1CCN(C(=O)c2cc3ccc4cccnc4c3[nH]2)CC1	.	-29%	.	.	-29%	0%
O=C(NC1CCCCC1)C(C1CC1)n1c(=O)c(-c2ccco2)nc2ccccc21 (centres undefined)	.	?	.	.	10µM*	?
C=CCn1c(SCC(=O)NCc2ccc3c(c2)OCO3)nc2scc(-c3ccc(F)cc3)c2c1=O	-25%	?	15µM*	0%	?	2%
O=C(COC(=O)C12CC3CC(CC(C3)C1)C2)Nc1ccc(F)cc1[N+](=O)[O-]	.	.	.	.	.	0%
CC(=O)c1c[nH]c2ccc(Br)cc12	.	.	.	.	.	-11%
Cc1ccnc(NC(=O)c2ccccc2NC(=O)C(C)(C)C)c1	-6%	18µM*	?	-14%	16µM*	0%
CCOC(=O)/C(C#N)=C1/C=CN(Cc2ccccc2)C=N1	17%	-2%	15%	10%	1%	3%
CC(C)Oc1cccc(C(=O)NC(=S)Nc2ccccc2)c1	?	?	?	5µM*	?	22µM*
CCOC(=O)C1CCN(C2=C(NS(=O)(=O)c3ccc(Br)cc3)C(=O)c3ccccc3C2=O)CC1	-4%	?	-3%	0%	?	?
O=C1C(=O)N(c2nccs2)C(c2ccccc2)/C1=C(\O)c1ccc2c(c1)OCCO2 (centres undefined)	3%	.	-1%	-2%	.	.
Cc1cc(=O)n(CC(=O)Nc2ccc(F)c(Cl)c2)c(N2CCc3ccccc3C2)n1	.	.	.	.	.	13%
C/C(=N/NC(=O)c1cc2ccccc2cc1O)C1C(=O)c2ccccc2C1=O	?	-26%	?	18µM*	-6%	?
Cc1ccc(NC(=O)c2c(C)oc3ccc(O)c(CN4CCCCC4)c23)c(C)c1	.	12µM*	.	.	16µM*	?
SMILES	RORg inh	DT40 TDP1 CPT	ELG1 repair inh	Gal4-VP16 FLuc	DT40 TDP1 no CPT	ALOX12 inh
CCOc1ccccc1C(=O)NCCNC(=O)c1ccccc1OCC	.	-17%	.	.	-25%	8%
Cn1c(=O)n(Cc2ccc(F)cc2)c(=O)c2c1nc1n2CCCN1Cc1ccccc1	-5%	?	21µM*	?	23µM*	-2%
CCN(CCCNC(=O)C(C)C)c1ccccc1	.	.	.	.	.	-12%
CCCn1c(Sc2ccc(C)cc2)nc2c1c(=O)[nH]c(=O)n2C	.	.	.	.	.	22%
Cc1cc(-c2ccc(C)c(S(=O)(=O)N(C(C)C)C3CCCCC3)c2)on1	.	21µM*	.	.	?	?
Cc1ccc(C(=O)COC(=O)/C=C/c2ccccc2)cc1	.	.	.	.	.	34%
COc1ccc(S(=O)(=O)N2CCCC2)c2ccccc12	-1%	-30%	14%	1%	-20%	13%
Brc1ccc(C2Nc3cccc4cccc(c34)N2)cc1	.	?	.	.	-25%	?
CCn1c(=O)c2sccc2n2c(CCCC(=O)N3CCN(c4cc(C)ccc4C)CC3)nnc12	.	6.5µM*	.	.	6.5µM*	0%
CCOC(=O)c1cccc(NC(=O)CC2C(=O)N(c3ccc(OC)cc3)C(=O)N2C2CCCC2)c1 (centres undefined)	.	23µM*	.	.	23µM*	-26%
Cc1c(Cc2ccc3c(c2)OCO3)sc(NC(=O)C(C)(C)C)c1C#N	?	18µM*	?	?	8.2µM*	-14%
O=C1C=C(Nc2ccccc2C(=O)O)c2ccccc2C1=O	-42%	?	26µM*	2%	?	?
COc1ccccc1CCN1CCC(CN(C)Cc2n[nH]c(C)n2)CC1	.	.	.	.	.	64%
Cc1ccc(CN2CCC(c3nn(C)c(=O)n3Cc3ccccc3)CC2)o1	.	.	.	.	.	13%
O=C(Nc1ccccc1F)C1C2CC/C=C\CC/C=C/CCC21 (centres undefined)	.	.	.	.	.	5%
CCOC(=O)c1cnc(SC)nc1Oc1cccc(NS(=O)(=O)c2ccc(Cl)cc2)c1	36%	?	23µM*	3%	?	6%
OC[C@H]1OC([S-])[C@H](O)[C@@H](O)[C@@H]1O.[Au+] (some centres undefined)	.	24µM*	.	.	-86%	.
COc1ccc(C2=NN(c3nc(-c4ccccc4)c(CC(=O)O)s3)C(c3ccco3)C2)cc1 (centres undefined)	5%	-25%	13%	?	-5%	11µM*
CCOc1ccc(NC(=O)Cn2c(=O)n(CCCCCC(=O)NCc3ccccc3)c(=O)c3sccc32)cc1	.	?	.	.	16µM*	?
C=CCNC(=O)[C@@H]1Cc2cn(Cc3c(C)noc3C)c3cccc(c23)[C@H](CC(C)C)N1	.	.	.	.	.	-7%[176 µM]
